Hits are enriched below; roughly 32% of the tested compounds scored in any of these assays.
PostGolgi ctrl – inhibits growth of the yeast control strain. efflux-deficient yeast background strain, growth absorbance A615, 16 h. inhibition, % at 10 µM. actives 5% (n = 98,000)
CYP2C19 inhib – blocks human cytochrome P450 2C19. P33261. CYP2C19 Supersomes, luciferin-H EGE luminescence, 30 min. inhibition, % at 5 µM. actives 21% (n = 96,000). AID 778;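 active = CYP2C19 inhibition above a set limit at 5 µM in the primary screen, cut at about 50% in these data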;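 note: plate controls were negative control wells for no effect and 2.5 mM tranylcypromine positive control for full effect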
CYP2C19 activ – increases human CYP2C19 enzyme activity; P33261; 96,000 tested, under 10 active; activation factor at 5 µM; recombinant CYP2C19, luciferin-H EGE luminescence; hits give high values; 0 = fully inhibited enzyme, 1 = untreated enzyme;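 active = activation factor of at least 2 at 5 µM in the primary screen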;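 note: 0 = wells with 2.5 mM tranylcypromine and 1 = vehicle-only wells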
PostGolgi yeast – growth inhibition of a yeast mutant, post-Golgi transport screen; actives 0.9% (n = 98,000); post-Golgi transport phenotypic cell assay; inhibition, % at 10 µM;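 note: yeast cells grown in 1536-well plates; yeast grown about 18 h at 30C before absorbance read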
CYP2C9 activ – increases human cytochrome P450 2C9 activity; actives 1.4% (n = 96,000); activation factor at 5 µM; recombinant CYP2C9, luciferin-H conversion, luminescence; hits give high values; factor 1 = untreated enzyme, 0 = blocked; AID 1024;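 active = activation factor of 2 or more for CYP2C9 at a 5 µM dose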;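 note: 0 = sulfaphenazole-blocked wells and 1 = vehicle-only wells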
Target sequence (P11712 whole entry, looked up): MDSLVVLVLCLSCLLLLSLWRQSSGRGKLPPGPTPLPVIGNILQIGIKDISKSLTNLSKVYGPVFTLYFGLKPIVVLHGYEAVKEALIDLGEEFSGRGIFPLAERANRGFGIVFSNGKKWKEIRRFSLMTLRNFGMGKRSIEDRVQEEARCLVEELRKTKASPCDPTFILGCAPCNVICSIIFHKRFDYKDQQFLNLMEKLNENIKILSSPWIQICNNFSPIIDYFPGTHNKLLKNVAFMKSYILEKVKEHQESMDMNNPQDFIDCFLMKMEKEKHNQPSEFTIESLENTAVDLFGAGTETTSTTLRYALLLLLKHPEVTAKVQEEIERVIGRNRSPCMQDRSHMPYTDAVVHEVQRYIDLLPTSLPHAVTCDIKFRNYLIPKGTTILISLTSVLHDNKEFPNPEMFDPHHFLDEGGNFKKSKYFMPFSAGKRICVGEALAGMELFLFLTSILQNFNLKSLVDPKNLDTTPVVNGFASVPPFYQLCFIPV
CYP2C9 inh – inhibitors of human CYP2C9; P11712; CYP2C9 Supersomes, luciferin-H conversion, luminescence; inhibition, % at 5 µM; actives 20% (n = 96,000); AID 777;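 active = blocking of liver enzyme CYP2C9 beyond about 50% at 5 µM, limit read from the data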
An asterisk follows results filed as active; . = not tested or not shown. Cut-off read from the data, not from the text of the source, unless noted: active = inhibition above about 30%; inactive = the rest.

SMILES	PostGolgi ctrl	CYP2C19 inhib	CYP2C19 activ	PostGolgi yeast	CYP2C9 activ	CYP2C9 inh
CCCN1C(=O)/C(=C2\SC(N3CCCCC3)=NC2=O)c2ccccc21	39*	41	0.6	3	0.8	19
O=C(c1cccc(Br)c1)N1CCCC1	2	-13	1.1	0	1.1	-13
Cc1ccc(C(=O)Nc2nc3ccccc3c(=O)s2)cc1	23	9	0.9	-2	1	2
Cc1ccc(C(C)C)c(OCCN(C)C)c1	0	14	0.9	-5	1	-4
COc1ccccc1NC(=O)c1ccc(-n2cccn2)nc1	7	7	0.9	-7	2*	-97
Nc1c(S(=O)(=O)c2ccccc2)c2nc3ccccc3nc2n1/N=C/c1ccco1	24	8	0.9	7	0.8	21
O=C(Cn1c(-c2cscn2)nc2ccccc21)Nc1cc(F)ccc1F	3	64*	0.4	1	0.5	46
CN1CCN(c2ccccc2NC(=O)COc2ccc(Br)cc2)CC1	1	48	0.5	5	0.2	80*
Cc1ccc(C)c2[nH]c(=O)c(CN(Cc3ccco3)S(=O)(=O)c3ccc4c(c3)OCCO4)cc12	27	75*	0.2	-7	0.3	67*
CC(C)[C@H](N)c1nnc(SCC(=O)c2ccc(Cl)cc2)o1	6	99*	0	-10	0.3	69*
CCOC(=O)CSc1nc(N(C)C)nc(N(C)C#N)n1	15	.	.	3	.	.
COc1ccc(CCNC(=O)C2CCCN2C(=O)Nc2cccc(C(C)=O)c2)cc1OC (stereo not given)	3	-2	1	-7	1.1	-13
CCC(NC(=O)NCc1cccnc1)(C(F)(F)F)C(F)(F)F	3	87*	0.1	-1	0.3	73*
COc1ccccc1-n1cnc2cc(NCc3ccco3)ccc21	-1	93*	0.1	11	2*	-101
CC(C)CCNC(=O)CN(CCN1CCOCC1)C(=O)Cn1nnc(-c2ccc(F)cc2)n1	-2	27	0.7	-6	0.9	12
CCOC(=O)c1sc(NC(=O)c2cccs2)cc1C	12	43	0.6	-5	0.4	65*
COc1cccc(Oc2cncnc2-c2ccc(OC)cc2O)c1	56*	98*	0	84*	0	99*
COc1cc(C(=S)N2CCCC2)ccc1OC(=O)c1ccc(Cl)cc1[N+](=O)[O-]	3	32	0.7	-6	1.6	-59
O=C(CCNS(=O)(=O)c1cccc2nonc12)NC1CCCc2ccccc21 (stereo not given)	32*	28	0.7	-8	2.4*	-138
CC(C)(C)n1nnnc1CN1C2CCC1CC(NC(=O)Nc1ccccc1)C2 (stereo not given)	0	8	0.9	14	0.5	53*
Fc1ccccc1N1CCN(C(c2ccccn2)c2nnnn2C2CCCCC2)CC1 (stereo not given)	40*	80*	0.2	5	0.2	77*
Cc1ccc(/C=c2/sc3nnc(-c4ccccc4Cl)n3c2=O)o1	8	65*	0.4	3	0.3	68*
CCn1c2ccccc2c2cc(/C(C)=N/O)ccc21	65*	22	0.8	4	0.5	50
Cc1ccc(O)c(-c2cc(C(F)(F)F)[nH]n2)c1	7	21	0.8	0	0.8	25
Cc1cccc(Cl)c1OCCCCn1ccnc1	12	100*	0	2	0	96*
SMILES	PostGolgi ctrl	CYP2C19 inhib	CYP2C19 activ	PostGolgi yeast	CYP2C9 activ	CYP2C9 inh
OCCN(Cc1ccccc1)Cc1ccc(Cl)cc1Cl	15	95*	0	3	0.4	57*
CN(C)c1ccc(C2CC(=O)NC3=C2C(=O)CC(C)(C)C3)cc1 (stereo not given)	9	61*	0.4	0	0.9	8
Cc1ccc(-n2c(O)c(C=NC3CCS(=O)(=O)C3)c3ccccc3c2=O)cc1 (stereo not given)	20	6	0.9	26	0.9	8
O=C(NCc1ccccc1)c1cccc(OCC(=O)N2CCN(C(=O)c3ccco3)CC2)c1	6	18	0.8	-9	0.8	19
O=C1Nc2ccc(S(=O)(=O)N3CCCC3)c3cccc1c23	7	83*	0.2	-4	0.6	41
CC(=O)c1c(C(C)=O)c(C)n(Cc2ccccc2)c1C	5	42	0.6	10	0.8	15
COc1ccccc1NC(=O)CCc1c(C)[nH]c(=O)c(C#N)c1C	2	-1	1	13	1	2
CC1Cc2ccccc2N1C(=O)CSc1nc(N)cc(=O)[nH]1 (stereo not given)	3	1	1	-7	0.9	12
CCOC(=O)/C(C#N)=C/c1cc(C)n(-c2ccccc2)c1C	-2	52*	0.5	-12	0.5	54*
COc1ccc(CNC(=O)CCc2nc(-c3ccccc3F)no2)c(OC)c1	2	74*	0.3	-2	0.4	57*
Cc1c(C(C)O)nnn1-c1nonc1N (stereo not given)	-1	5	0.9	2	0.9	7
Cc1nc2ccc3nc(NC(=O)C4COc5ccccc5O4)sc3c2s1 (stereo not given)	19	-5	1	2	0.3	68*
O=C(Nc1ccc(S(=O)(=O)NC2CCCC2)cc1)c1cnccn1	-1	28	0.7	6	0.1	95*
CC(=O)Nc1nonc1NC(=O)CSc1nc2ccccc2o1	-17	53*	0.5	-6	0.6	36
O=C(NCc1cccnc1)C1CCN(S(=O)(=O)N2CCOCC2)CC1	6	13	0.9	3	1	3
CC1=CCC(C(=O)O)(C(=O)N/N=C/c2cccs2)C(c2ccc([N+](=O)[O-])cc2)C1 (stereo not given)	65*	2	1	1	0.8	20
CC(=O)c1c(C)nn(C(C)CC(=O)O)c1C (stereo not given)	-5	.	.	-1	.	.
Cc1sc(NC(=O)c2ccco2)c(C(c2cccnc2)N2CCN(c3ccc(F)cc3)CC2)c1C (stereo not given)	27	95*	0	10	0	99*
CC(=O)C1=C(C)NC(SCC(N)=O)=C(C#N)C1C (stereo not given)	-5	-26	1.3	1	1.3	-31
CCCC(=O)Nc1sc2c(c1C#N)CCCC2	9	44	0.6	8	0.5	50*
CN(C(=O)COC(=O)COc1ccccc1F)C1CCS(=O)(=O)C1 (stereo not given)	5	-1	1	3	1.1	-11
COc1ccc(Cn2nnnc2C(c2ccc(F)cc2)N2CCN(C3CCCC3)CC2)cc1 (stereo not given)	-2	88*	0.1	7	0.6	36

Bioassay records (PubChem BioAssay)
